Bioassay records from PubChem.
The entries come from a sample that favours hits as a whole.
Lassa entry inh: qHTS for Inhibitors of binding or entry into cells for Lassa Virus. Lassa virus pseudotype entry inhibition, cell reporter. Potency, µM (doses to about 37.9 µM), for inactives: at the highest dose activity change, negative = inhibition, usual class: inhibitors. 1.2% of 300,000 active; calls by dose curve; tested in HEK293 cells; also: potency is read from the fitted curve at half-maximal effect; % is scaled to controls: 0 for no effect and ±100 for the full control effect; nearly all actives have a fitted effect of over 50% in size
CHX counter: Cycloheximide Counterscreen for Small Molecule Inhibitors of Shiga Toxin; max response, %; cell reporter, cycloheximide protein synthesis inhibition counterscreen; AID 2314, 2010; 12% of 300,000 active; in the data active = max response mostly above about 13%, no sharp cut-off; inactive = mostly below about 14%; also: read at 38.3 µM for the half of the compounds with a filed dose; 0% is about no effect
AMA1-RON2 inh: qHTS for Inhibitors of AMA1-RON; Towards Development of Antimalarial Drug Lead: Primary Screen | Plasmodium falciparum AMA1 (3D7) - RON2 peptide interaction | Potency, µM (titrated, usually from 58.2 µM), without a hit: at the top dose activity change, negative = inhibition, actives largely listed as inhibitors | AlphaScreen AMA1-biotinylated RON2 peptide binding | 0.2% of 360,000 active | AID 720542, 2013; active = well fitted inhibition curve with a large enough effect; inconclusive = small, poorly fitted or top-dose-only effect; inactive = no such curve, though single readings can be large or run the other way;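 also: potency is read from the fitted curve at half-maximal effect; 0% = vehicle wells and -100% = peptide control; nearly all actives have a fitted effect of over 45% in size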
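AMA1 (3D7) with his tag at 25 nM final met compounds first, then biotinylated RON2 peptide at 25 nM; detection used donor plus acceptor beads, 10 µg/mL apiece, read by AlphaScreen after 30 min at room temperature.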
MARV entry inh: qHTS for inhibitors of binding or entry into cells for Marburg Virus | 1.8% of 300,000 active | Potency, µM (titrated, usually from 37.8 µM), inactives show at the highest dose activity change, negative = inhibition, hits mostly inhibitors | Marburg virus pseudotyped entry inhibition, cell reporter | AID 540276, 2011; calls by dose curve; tested in HEK293 cells; also: potency is read from the fitted curve at half-maximal effect; % is scaled to controls: 0 for no effect and ±100 for the full control effect
Shiga toxin inh: A qHTS for Small Molecule Inhibitors of Shiga Toxin; Vero cells, Shiga toxin protein synthesis inhibition reporter; AID 2315, 2010; inhibition, % at 38.7 µM; 9.2% of 290,000 active; in the data active = inhibition mostly above about 28%, no sharp cut-off; inactive = mostly below about 43%; also: 0% is about no effect
* = called active by the depositor; u = inconclusive; x = no result given; + = active, no number; [ ] = remark or other dose.

SMILES | Lassa entry inh | CHX counter | AMA1-RON2 inh | MARV entry inh | Shiga toxin inh
CC(C)(Oc1ccc(Cl)cc1)C(=O)Nc1ccc2oc(=O)ccc2c1 | -2% | -2 | -4% | -10% | -9
COc1nc(-c2ccccc2)ccc1-c1noc(COc2ccccc2)n1 | -3% | 17 | 12% | 17% | 24
COc1ccc(/C=C/C(=O)OC2CCCN(C)C2)cc1 (centres undefined) | x | 26* | -4% | x | 48*
COC(=O)c1c(NC(=O)CSc2ncnc3c2cnn3-c2ccccc2Cl)sc2c1CCCC2 | 5.8µM* | -2 | -11% | u | 11
c1ccc(N2CCN(c3ncccn3)CC2)cc1 | u | 22* | -3% | 23% | 25
O=c1oc2ccc(Br)cc2cc1-c1nc2ccccc2o1 | -2% | -3 | 16% | -1% | 16
CC(=O)c1ccc(NC(=O)c2ccc3snnc3c2)cc1 | x | 50* | -5% | x | 65*
CCOc1ccc(Nc2nc3ccccc3n3nnnc23)cc1 | x | 59* | 3% | x | 100*
O=S(=O)(Nc1ccc(-c2ccc3nncn3n2)cc1)c1cccs1 | -4% | x | -3% | 15%[46.1 µM] | x
O=S(=O)(/N=C(/Nc1cc(N2CCOCC2)ncn1)c1ccc(F)cc1)c1ccccc1 | 14% | -1 | 12% | 19% | -6
CCOC(=O)c1c(-c2ccc(C)cc2C)csc1NC(=O)c1ccccc1Cl | 2%[46.1 µM] | x | x | x | x
CCOc1ccc(-c2oc3cc(Cl)ccc3c(=O)c2O)cc1OC | -7%[46.1 µM] | x | x | 11%[46.1 µM] | x
O=C(c1ccco1)n1nc(-c2ccco2)nc1SCc1ccccc1 | 18% | 19* | -10% | u | 43
CCOc1ccccc1NC(=O)C(=O)c1cc(C)n(-c2ccc(F)cc2)c1C | 3%[46.1 µM] | x | x | -4%[46.1 µM] | x
Oc1ccccc1/C=N/N1CCCCC1 | 1% | 40* | u | 11%[46.1 µM] | 85*
O=c1c(Cl)c(N2CCCCC2)cnn1-c1nc2ccccc2[nH]1 | u | 20* | 14% | u | 17
COc1ccc(-n2c(SCC(=O)Nc3cc(C(=O)O)ccc3C)nc3ccccc3c2=O)cc1Cl | x | 1 | 9% | x | -5
N/C(=N\OCc1ccccc1)c1nonc1N | x | 55* | 19% | x | 99*
Cc1n[nH]c(=O)c2c(NC(=O)CSc3nn(-c4ccccc4)c(=S)s3)oc(C)c12 | -3% | x | -12% | -7% | x
Cc1ccc(C(=O)N/N=C/c2ccc([N+](=O)[O-])s2)cc1 | u | -3 | -24% | 11µM* | -23
CCOC(=O)C(=O)N(CC)C1CCS(=O)(=O)C1 (centres undefined) | -2% | 8.9* | -28% | -18%[14.2 µM] | 10
C/C(=N\NC(=O)c1ccc2c(c1)OCCO2)c1ccccc1 | u | 21* | 6% | u | 52*
O=C(Nc1ccc2oc(-c3ccncc3)nc2c1)c1cccs1 | -5% | 12 | -6% | u | 24
COc1ccccc1C(=O)NNC(=O)c1cccc([N+](=O)[O-])c1 | 5% | 32* | 7% | 21%[46.1 µM] | 61*
CN(c1ccccc1)c1nc(N)c([N+](=O)[O-])c(N2CCCCCC2)n1 | 5% | 21* | u | u | 56*
SMILES | Lassa entry inh | CHX counter | AMA1-RON2 inh | MARV entry inh | Shiga toxin inh
Cc1nn2c(=O)c(NC(=O)c3ccc(Cl)cc3)cnc2s1 | 13%[46.1 µM] | 36* | 25% | u | 52*
C=CCNC(=O)N1C2=NC(C(=O)OC)=C(C(=O)OC)[C@@H]3N(Cc4ccccc4)c4ccccc4[C@]23C[C@H]1C(=O)OC | u | x | -2% | 3%[14.2 µM] | x
CCOC(=O)CSC1=C(C#N)[C@H](c2ccc3c(c2)OCO3)CC(=O)N1 | x | x | x | 16µM* | x
O=C(O)C(=O)/C(=C\c1ccc(Cl)cc1)c1ccc2ccccc2n1 | u | 30* | 11% | u | 166*
COc1ccc(-n2c(=O)c3sc4ccccc4c3n(CC(=O)N3CCCC3)c2=O)cc1 | 17%[46.1 µM] | x | x | 0%[46.1 µM] | x
Cn1c(=O)n(C)c2cc(CNCCc3ccccc3F)ccc21 | -17%[46.1 µM] | x | x | 8%[46.1 µM] | x
COc1ccc(CCN(C)C(=O)c2cc(-c3ccccc3)nc3ccc(C)cc23)cc1OC | x | 26 | 66% | x | 65*
O=C(Nc1nc2ccccc2n1CCN1CCCC1)c1ccc(Cl)cc1 | u | 16 | -7% | u | 78*
O=C1NC(=O)[C@H](c2cn(-c3ccccc3)nc2-c2ccc(F)cc2)N1 | x | x | x | 2% | x
Cc1cc(O)c(/C=N/Nc2ccccc2)c(=O)o1 | u | 20* | 25% | -2% | 0
CCc1ccc(OCC(=O)Nc2ccc3c(c2)OCCO3)cc1 | -20%[46.1 µM] | 27* | 1% | u | 30
COC(=O)c1ccc2c(c1)N(C)CCS2 | x | -1 | 3% | x | 8
CCOC(=O)c1cccc(NC(=O)CSc2ncc3c(n2)-c2ccc(Cl)cc2N(Cc2ccccc2)S3(=O)=O)c1 | 4%[46.1 µM] | x | x | x | x
C=CCNc1nc2ccccc2c(=O)[nH]1 | 0% | -1 | 4% | -1%[46.1 µM] | 7
Clc1ccc(CSc2ncccn2)cc1 | 9% | 32* | -12% | u | 43*
Cc1cc(NC(=O)c2cc(-c3ccc(Br)cc3)on2)nn1Cc1ccc(Cl)cc1 | 2%[46.1 µM] | x | x | 5%[46.1 µM] | x
O=C(N/C(=C\c1ccc([N+](=O)[O-])cc1)C(=O)N1CCOCC1)c1ccco1 | 0%[46.1 µM] | -5 | -6% | -6%[46.1 µM] | -10
O=C(NCc1cccs1)c1csc2c1CCCCC2 | 4% | 21* | -4% | 3% | 19
Cc1cccc(NC(=O)c2ccc3nccnc3c2)n1 | 14%[46.1 µM] | 49* | -9% | u | 46*
Cc1csc2nc(COC(=O)CNC(=O)c3ccccc3Cl)cc(=O)n12 | 27%[46.1 µM] | x | x | x | x
O=C(O)C1CCCCC1C(=O)Nc1nc(-c2cccs2)cs1 (centres undefined) | 7% | -4 | -2% | 24%[46.1 µM] | 15
CS(=O)(=O)NN1C(=O)c2ccccc2NC1c1ccccc1O (centres undefined) | 1% | -3 | 34% | 30%[46.1 µM] | -3
CCC[C@H](NC(C)=O)C(=O)N[C@H]1CC(=O)ONCCCC[C@@H](C(N)=O)NC(=O)[C@H](Cc2c[nH]c3ccccc23)NC(=O)[C@H](CCCN=C(N)N)NC(=O)[C@@H](Cc2ccc3ccccc3c2)NC(=O)[C@H](Cc2cnc[nH]2)NC1=O | x | -5 | x | x | -12
O=C(N/N=C/c1ccccn1)c1cc(-c2ccc(Cl)s2)[nH]n1 | -15%[46.1 µM] | 1 | 7% | -17%[46.1 µM] | 4
COc1ccc(-c2nc(-c3ccc(Br)o3)no2)cc1 | x | 29* | 0% | x | 64*
SMILES | Lassa entry inh | CHX counter | AMA1-RON2 inh | MARV entry inh | Shiga toxin inh
CCc1ccccc1N1C(=O)N(C)c2ccccc2S1(=O)=O | 4%[46.1 µM] | x | x | x | x
O=Cc1cn(CCCOc2ccccc2)c2ccccc12 | 11% | 55* | 3%[11.6 µM] | u | 51*
O=C(CCc1nc(-c2cccs2)no1)Nc1ccccc1[N+](=O)[O-] | 6%[46.1 µM] | x | x | u | x
COc1cc(/C=N/NC(=O)c2cc(-c3ccco3)nc3ccccc23)cc(OC)c1O | x | 9 | 89% | x | 4
O=C(NCc1ccccc1)c1cc2ccc(O)cc2oc1=O | -1% | 21* | 1% | 3% | 42*
C=CCSc1nn2c(=O)c3ccccc3nc2s1 | u | 35* | 6% | 14% | 48*
COc1cc(OC)cc(OC(=O)C2CCN(C3=NS(=O)(=O)c4ccccc43)CC2)c1 | x | x | -2% | x | x
CC(NC(=O)/C=C/c1ccccc1)c1ccccc1 (centres undefined) | u | -2 | 17% | u | -6
N#Cc1cccnc1N1CCN(C(C(=O)NC2CCCC2)c2ccc(F)cc2)CC1 (centres undefined) | x | x | 6% | x | x
COc1cccc(-c2ccc(NC(=O)C3CCCN(Cc4ccccn4)C3)cc2)c1 (centres undefined) | x | x | 65% | x | x
COc1cc(/C=C/c2ccc3cccc(O)c3n2)cc(Cl)c1OC | u | 52* | 69% | 4.5µM* | 127*
Cc1cc(C(=O)Nc2sc3c(c2C#N)CCCCC3)cs1 | -26% | 29* | -1% | u | 60*
CCOC(=O)c1cc(-c2ccccc2)n(CC(=O)NC2CCC(C)CC2)c1C (centres undefined) | 8%[46.1 µM] | x | x | x | x
